Source: PubChem
Compounds with a hit are over-represented: about 2% of the library has one in this group of screens.
Gli-Sufu antag – blocks Gli-Sufu signaling in a luciferase reporter; AID 588413; inhibition, % at 5 µM; Sufu-KO-LIGHT fibroblasts, Gli luciferase reporter luminescence; actives 0.74% (n = 340,000);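 active means inhibition above about 55%, limit read from the data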
Jurkat NFkB inh – lowers PMA/ionomycin-induced NF-kB signal in Jurkat cells; inhibition, % at 4 µM; PMA/ionomycin-induced NF-kB luciferase reporter, luminescence; actives 0.53% (n = 330,000); in the data active means inhibition above about 50%
NR2F2 inh – NR2F2 (human) inhibition, primary screen. HEK293T NGFI-A luciferase reporter, luminescence. P24468. inhibition, % at 8.6 µM. actives 0.7% (n = 370,000);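 active means inhibition above a per-plate cutoff, mean inhibition of test wells between control levels plus 3 SD, cut at about 38% in these data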;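 further: cells cotransfected with COUP-TFII expression vector driving the NGFI-A reporter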
Target sequence (P24468 whole entry, looked up): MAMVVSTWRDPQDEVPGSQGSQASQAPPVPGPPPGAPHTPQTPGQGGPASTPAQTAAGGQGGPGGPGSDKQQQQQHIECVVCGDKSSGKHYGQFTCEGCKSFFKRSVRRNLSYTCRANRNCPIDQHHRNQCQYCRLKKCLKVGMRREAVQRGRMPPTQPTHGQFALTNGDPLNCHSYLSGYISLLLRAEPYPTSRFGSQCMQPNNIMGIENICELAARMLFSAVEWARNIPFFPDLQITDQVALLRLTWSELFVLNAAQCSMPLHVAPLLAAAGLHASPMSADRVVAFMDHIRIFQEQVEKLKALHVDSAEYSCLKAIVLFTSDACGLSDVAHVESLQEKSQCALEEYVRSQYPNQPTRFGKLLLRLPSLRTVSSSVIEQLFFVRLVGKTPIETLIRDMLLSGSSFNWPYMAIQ
GalR3 antagonist – human GalR3 antagonism | AID 651719 | O60755 | actives 0.44% (n = 360,000) | HEK293 GalR3-CNG cAMP membrane potential fluorescence; galR3 body fused to GalR1 C-terminus | inhibition, % at 3 µM;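 active means inhibition above the screen-wide average plus 3 SD, cut at about 13% in these data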;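 further: forskolin and galanin both at EC90 stimulate the cells; cAMP rise reported by CNG channel membrane potential dye signal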
Target sequence (O60755 1-299 limits assumed): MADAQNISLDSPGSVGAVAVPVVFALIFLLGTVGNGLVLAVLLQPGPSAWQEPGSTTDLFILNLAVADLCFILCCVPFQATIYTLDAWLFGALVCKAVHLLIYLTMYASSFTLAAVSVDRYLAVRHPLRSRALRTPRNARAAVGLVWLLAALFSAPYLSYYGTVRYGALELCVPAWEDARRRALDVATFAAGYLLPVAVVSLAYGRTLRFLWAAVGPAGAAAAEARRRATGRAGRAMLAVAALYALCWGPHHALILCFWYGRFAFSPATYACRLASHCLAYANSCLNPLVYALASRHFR
697 NFkB inh – inhibitors of the PMA/ionomycin-induced NF-kB reporter in 697 B cells | 697 B-cell NF-kB luciferase reporter, 16 h | inhibition, % at 4 µM | actives 0.33% (n = 330,000); in the data active means inhibition above about 35%
Gli-Sufu confirm – Gli-SUFU antagonism confirmation, single concentration; shares compounds with Gli-Sufu antag; Sufu-KO-LIGHT cells, Gli luciferase reporter, luminescence; inhibition, % at 5 µM; actives 40% (n = 2,500);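 active means mean inhibition at 5 µM reaching about 45%, limit read from the data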
SufuKO cytotox – counter-screen for Gli-SUFU antagonists: cytotoxicity; cytotoxicity, % at 5 µM; shares compounds with Gli-Sufu antag; Sufu-KO-LIGHT cells cytotoxicity, ATP luminescence; actives 32% (n = 2,500);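 active means mean cytotoxicity at 5 µM above about 25%, limit read from the data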;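 further: cells exposed to compound overnight for roughly 16 to 18 hours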
Wnt3a cs – counter-screen for Gli-SUFU antagonists: Wnt3a reporter inhibition. shares compounds with Gli-Sufu antag. Wnt-LIGHT cells, Wnt3a-driven luciferase reporter, luminescence. inhibition, % at 6.25 µM. actives 20% (n = 2,500). AID 651995;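 active means mean inhibition above about 25%, limit read from the data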
Large screens that a line does not name were inactive (follow-up assays come after a bar, where shown).

COC(=O)C[C@@H]1CC[C@@H]2[C@@H](COc3ccc(NC(=O)Nc4ccccc4)cc3C(=O)N2C)O1	none (no result: Gli-Sufu antag, Jurkat NFkB inh, GalR3 antagonist, 697 NFkB inh)
CC(C)Cc1nnc(NC(=O)CCC(=O)N2CCN(Cc3ccc(F)cc3)CC2)s1	none
O=C(CCCCCn1c(=S)[nH]c2ccc(N3CCOCC3)cc2c1=O)NCc1ccc(Cl)cc1	Gli-Sufu antag 82.6 | Gli-Sufu confirm inactive | SufuKO cytotox inactive | Wnt3a cs inactive
Cn1c(N)c(C(=O)COC(=O)C2(c3cccc(F)c3)CCCC2)c(=O)n(C)c1=O	Gli-Sufu antag 99 | Gli-Sufu confirm inactive | SufuKO cytotox inactive | Wnt3a cs inactive
COc1ccc(-c2nnc3c4ccccc4c(C)nn23)cc1S(=O)(=O)N1CCN(CCO)CC1	none
O=C(NCCCn1ccnc1)/C(=C\c1cccnc1)NC(=O)c1cccc(Br)c1	Gli-Sufu antag 98 | Gli-Sufu confirm inactive | SufuKO cytotox inactive | Wnt3a cs inactive
NS(=O)(=O)c1ccc(CCNCc2cc(Br)ccc2OCc2ccccc2)cc1	Gli-Sufu antag 55 | Gli-Sufu confirm inactive | SufuKO cytotox inactive | Wnt3a cs inactive
CCNCc1cc(Cl)c(OCc2ccccc2)c(OCC)c1	none
CCC1=Nc2cc(C(=O)NCc3ccco3)ccc2Sc2ccc(Cl)cc21	none | Gli-Sufu confirm 56 | SufuKO cytotox 52 | Wnt3a cs inactive
N#C/C(=C(/O)c1ccc([N+](=O)[O-])s1)c1nc2ccccc2[nH]1	none | Gli-Sufu confirm 59.3 | SufuKO cytotox inactive | Wnt3a cs 33.0
CCCCCCc1cc2cc(C(=O)Nc3cccc(OC)c3)c(=O)oc2cc1O	Gli-Sufu antag 61 | Gli-Sufu confirm 58 | SufuKO cytotox inactive | Wnt3a cs 79
Cc1ccc(C)c(NC(=O)CNS(=O)(=O)c2ccc3[nH]c(=O)oc3c2)c1	none (no result: Gli-Sufu antag, Jurkat NFkB inh, GalR3 antagonist, 697 NFkB inh)
O=C(c1ccccc1F)N1CCOCC1	none
CN(C)c1ccc(NC(=O)CN2CCC(NC(=O)C3CCCCC3)CC2)cc1	none
COc1cccc(N(C)C(=O)[C@@H](C2CC2)[C@@H](O)c2ccc(C(C)=O)cc2)c1	none (no result: Gli-Sufu antag, Jurkat NFkB inh, GalR3 antagonist, 697 NFkB inh)
COc1cc(OC)cc(C(=O)Oc2c(CN3CCOCC3)cc(Cl)c3cccnc23)c1	none
CCN(Cc1ccc(NC(C)=O)cc1)CC1CCCN(CCc2cccc(OC)c2)C1 (stereo not given)	Gli-Sufu antag 61 | Gli-Sufu confirm inactive | SufuKO cytotox inactive | Wnt3a cs 50
Cn1c(=O)c2c(nc(NCc3ccco3)n2Cc2ccc(Cl)cc2Cl)n(C)c1=O	Gli-Sufu antag 67 | Gli-Sufu confirm 67 | SufuKO cytotox 29 | Wnt3a cs inactive
Cc1nn(-c2ccccc2)c(C)c1/C=N\NC(=O)CSc1nc2ccccc2n1Cc1ccc(Cl)cc1	none (no result: Gli-Sufu antag, Jurkat NFkB inh, GalR3 antagonist, 697 NFkB inh)
N=c1n(CCN2CCOCC2)c2ccccc2n1CC(O)COc1ccccc1 (stereo not given)	none
CCN(C(=O)COC(=O)/C=C/c1cnc2ccccc2n1)C1CCS(=O)(=O)C1 (stereo not given)	Gli-Sufu antag 56.1 | Gli-Sufu confirm inactive | SufuKO cytotox inactive | Wnt3a cs inactive
O=C(N/N=C\c1c(O)ccc2ccccc12)c1ccc(O)cc1	none
O=C(CCNC(=O)N1CC(=O)Nc2ccccc21)NCCc1cccc(F)c1	none | Gli-Sufu confirm inactive | SufuKO cytotox inactive | Wnt3a cs inactive
Cn1c(=O)oc2cc(S(=O)(=O)N3CCN(CCO)CC3)ccc21	none (no result: Gli-Sufu antag, Jurkat NFkB inh, GalR3 antagonist, 697 NFkB inh)
C(#Cc1ccccc1)C[N+]1(CC#Cc2ccccc2)CCCCC1	Gli-Sufu antag 81 | Gli-Sufu confirm 79 | SufuKO cytotox 38 | Wnt3a cs inactive
COC(=O)c1ccc(NC(=O)C(C)Oc2ccccc2)cc1 (stereo not given)	none
CN(C)C1=NC[C@H](Cc2ccccc2)N1CCCCc1ccccc1	none | Gli-Sufu confirm inactive | SufuKO cytotox 29 | Wnt3a cs inactive
C/C=C/CSc1nc2c(c(=O)[nH]c(=O)n2C)n1CCC	none
COc1ccc2c(c1)C(C)=CC(C)(C)N2S(=O)(=O)c1ccc(C)cc1	Gli-Sufu antag 67 | Gli-Sufu confirm 56 | SufuKO cytotox 58 | Wnt3a cs 30
COc1ccccc1NC(=O)N1CCCC1C(=O)NCC1CCCO1 (stereo not given)	none | Gli-Sufu confirm inactive | SufuKO cytotox inactive | Wnt3a cs inactive
COc1ccc(C2C(C#N)=C(C)NC3=C2C(=O)c2ccccc23)cc1 (stereo not given)	none
COc1ccc(CCNC(=O)CCNC(=O)c2ccco2)cc1	Gli-Sufu antag 72 | Gli-Sufu confirm inactive | SufuKO cytotox 28 | Wnt3a cs inactive
CN(CCOc1ccc(Cl)cc1)C(=O)c1cccc(S(=O)(=O)N2CCN(c3ccc(F)cc3)CC2)c1	Gli-Sufu antag 70.1 (no result: Jurkat NFkB inh, NR2F2 inh, GalR3 antagonist, 697 NFkB inh) | Gli-Sufu confirm 64.5 | SufuKO cytotox 25.8 | Wnt3a cs inactive
O=C(Nc1nc2c(s1)C(=O)CCC2)c1ccccc1	Gli-Sufu antag 70 | Gli-Sufu confirm inactive | SufuKO cytotox 29 | Wnt3a cs inactive
CCOc1ccc2c(c1)C(C)=CC(C)(C)N2S(=O)(=O)c1ccc(C)cc1	Gli-Sufu antag 67 | Gli-Sufu confirm 64 | SufuKO cytotox 62 | Wnt3a cs inactive
CC(C)C[C@@H]1COc2cc(N3CCSCC3)ccc2S(=O)(=O)N1C	none (no result: Gli-Sufu antag, Jurkat NFkB inh, GalR3 antagonist, 697 NFkB inh)
COc1cc2c(cc1OC)-c1cc(Nc3ccc(F)cc3)nc(=O)n1CC2	none
Nc1ccn(Cc2ccccc2)n1	none
O=C(Oc1c(CN2CCOCC2)cc(Cl)c2cccnc12)c1ccccc1	Gli-Sufu antag 75 | Gli-Sufu confirm inactive | SufuKO cytotox 32 | Wnt3a cs inactive
COc1ccc(NS(=O)(=O)c2cccc(C(=O)NC3CCN(Cc4ccccc4)CC3)c2)cc1	Gli-Sufu antag 57.0 | Gli-Sufu confirm inactive | SufuKO cytotox inactive | Wnt3a cs inactive
CCc1nc2ccc(C(=O)NCc3ccco3)cc2nc1CC	none
CCCCCCCNC(=O)CC(NS(=O)(=O)c1ccc(NC(C)=O)cc1)C(C)C (stereo not given)	none
CCCNC(=O)CCCCn1c(=S)[nH]c2c([nH]c3ccc(OC)cc32)c1=O	none
Cc1ccc2c(c1)c(N=Nc1ccc([N+](=O)[O-])cc1)c(O)n2C	none | Gli-Sufu confirm inactive | SufuKO cytotox inactive | Wnt3a cs inactive
O=C(NCC(c1ccccc1)c1ccccc1)[C@H](Cc1ccccc1)NC1(C(=O)NC2CCCCC2)CCC1	none (no result: Gli-Sufu antag, Jurkat NFkB inh, GalR3 antagonist, 697 NFkB inh)
O=C(OCc1ccc(CSc2nnc(-c3cccc4ccccc34)o2)cc1)c1ccc(F)cc1	none (no result: Gli-Sufu antag, Jurkat NFkB inh, GalR3 antagonist, 697 NFkB inh)
CCOc1ccc(-n2c(-c3ccc(Br)cc3)c[n+]3c2CCCCC3)cc1	Gli-Sufu antag 86.1, GalR3 antagonist 18.5 | Gli-Sufu confirm 88.2 | SufuKO cytotox 46.3 | Wnt3a cs inactive
